# A selection: hits, their analogues and other compounds. The true share with any hit is near 7.3%.
# Vaccinia mCherry: vaccinia inhibition (mCherry reporter). Potency, µM (highest dose often 36.5 µM), for the others: top-dose activity change, negative = inhibition, usual class: inhibitors. Vaccinia virus mCherry reporter infection, fluorescence. 310,000 compounds, 0.63% hits. AID 720579; calls by dose curve; tested in A549 cells; note: potency is the fitted concentration of half-maximal effect; nearly all actives have a fitted effect of over 35% in size
# HCV inhibitor: blocks hepatitis C virus | Huh7.5.1 HCVcc-Cre infection, luciferase reporter, 44 h | 340,000 compounds, 3.4% hits | Potency, µM (top dose mostly 41.8 µM), for the others: at the top dose activity change, negative = inhibition, most hits filed as inhibitors; active = well fitted inhibition curve with a large enough effect; inconclusive = small, poorly fitted or top-dose-only effect, or another doubt; inactive = no such curve, though single readings can be large or run the other way; note: potency is the fitted concentration of half-maximal effect
#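 1,000 cells/well; 4 h culture; + compound; + HCVcc-Cre (~0.5 moi); 44 h; luciferase substrate, RT 15 min; read 15 sec.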
# VACV Venus inh: vaccinia inhibition (Venus reporter); Vaccinia virus Venus reporter expression, fluorescence; AID 720580; 330,000 compounds, 0.46% hits; Potency, µM (titrated, usually from 36.5 µM), without a hit: top-dose activity change, negative = inhibition, actives largely listed as inhibitors; calls by dose curve; tested in A549 cells; note: potency is the fitted concentration of half-maximal effect; nearly all actives have a fitted effect of over 30% in size
# HCMV antiviral: human cytomegalovirus inhibition | HFF cells, HCMV-luciferase reporter, 72 h; stronger effect = lower value | activity change, negative = inhibition, % at 57.5 µM | 410,000 compounds, 4.5% hits | AID 1259415; in the data active = activity change below about -60%; inconclusive = no clear call, values can overlap the other calls; inactive = above about -39%
#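 Luciferase read-out from HCMV-luciferase-infected HFFs (MOI 1 PFU/cell) 72 h post infection at 37C; compounds added after 16 h cell attachment; activity normalized between buffer-only basal and Salinomycin (10uM) inhibitor controls.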
# FMDV inh: foot and mouth disease virus antiviral activity. FMDV antiviral cell-based qHTS. Potency, µM (series often up to 57.9 µM), for inactives: at the highest dose activity change, negative = inhibition, most hits filed as inhibitors. 410,000 compounds, 1.2% hits. AID 1159524; calls by dose curve; tested in HEK293T cells; note: read-out not given here; potency is the fitted concentration of half-maximal effect; nearly all actives have a fitted effect of over 45% in size
# * hit, by the source's call; i = inactive; ? = inconclusive; . = no result given; [ ] = remark or other dose. % is set by controls: 0 for no effect and ±100 for the full control effect.
SMILES,Vaccinia mCherry,HCV inhibitor,VACV Venus inh,HCMV antiviral,FMDV inh
COc1ccc(-c2nn(C)c3sc(C(=O)Nc4cc(OC)c(OC)c(OC)c4)cc23)cc1OC,-10.7%[7.34 µM],.,-3.2%[7.34 µM],-98.4*,-11.0%
O=C(CSc1nc2sc3c(c2c(=O)n1-c1ccccc1)CCCC3)NCc1ccco1,?,1.2%,?,-93.5*,0.0%
COc1ccc(OC)c(CNC(=O)c2nn(-c3ccc(OC)c(Cl)c3)c(=O)c3c2c2ccccc2n3C)c1,i,.,-3.0%,13.9,-17.8%
Cc1nn(-c2ccccc2)c(-n2cccc2)c1C(=O)NCCc1ccc(Cl)cc1,-20.4%,.,-12.6%,-99.8*,?
COc1ccc(COCC(O)CN2CCC(CN3C(=O)c4cccc5cccc(c45)C3=O)CC2)cc1OC (configuration not stated),-27.6%,?,?,0.2,?
COc1cc(-c2nc3nc[nH]n3c2Nc2ccc(C(C)C)cc2)ccc1O,-13.3%,.,-6.0%,-68.1*,-11.6%
C[C@@H]1CN([C@@H](C)CO)C(=O)CCCn2cc(nn2)CO[C@H]1CN(C)C(=O)Nc1cccc(C(F)(F)F)c1,.,.,.,-12.8,.
COc1ccccc1CNC(=O)CCCn1c(=O)c2cccn2c2ccccc21,i,.,-10.9%,-8.8,?
CCCCCC(CC(=O)NO)C(=O)NC(C(=O)N1CCCC1CO)C(C)C (configuration not stated),i,?,-14.5%,-69.1*,-18.5%
COC1(OC)C(/C=C/c2ccc(C)cc2)C(C#N)(C#N)C1(OC)OC (configuration not stated),14.1µM*,?,28.2µM*,2.4,22.4µM*
Cc1oc(-c2ccc(Cl)cc2)nc1CN1CCCC(C(=O)NCc2ccc(Cl)cc2)C1 (configuration not stated),-21.4%,.,-16.4%,6.1,35.5µM*
COc1ccc(-c2nc(-c3cccs3)no2)cc1,-11.7%,0.2%,-17.9%,-34.8,7.08µM*
O=C(CN(c1cccc(C(F)(F)F)c1)S(=O)(=O)c1ccccc1)Nc1cccc(Cl)c1,?,.,?,-66.2*,?
COc1cccc(CNc2nc3cc(-c4ccccc4)sc3c(=O)n2C)c1,i,.,-19.6%,-65.0*,0.0%
O=C(Nc1ccc(C(=O)N2CCOCC2)cc1)c1cc(-c2cccnc2)nc2ccc(Br)cc12,-26.3%,?,-19.9%,-106.7*,?
c1ccc(N2CCN(c3c4c(nc5ncnn35)CCC4)CC2)cc1,.,?,.,-62.2*,?
Cc1cc(C)c(NC(=O)Cn2c(=O)n(CCCCC(=O)NCc3ccccc3Cl)c(=O)c3ccccc32)c(C)c1,-21.7%,.,-22.0%,-1.5,-23.8%
Nc1ccc(O)cc1C(=O)OCC(=O)c1ccc(C2CCCCC2)cc1,?,?,-23.0%,-95.3*,?
CCN1CC=C(c2c[nH]c3ccccc23)CC1,?,10µM*,?,-7.2,-4.2%
COc1cc(OC)c(OC)cc1/C=C/c1cc(C(F)(F)F)[nH]c(=O)n1,-2.8%,-20.5%,-6.6%,?,?
Clc1ccc(Nc2nnc(Cc3ccncc3)c3ccccc23)cc1,.,.,.,3.0,.
O=c1c2c3c(sc2n2cnnc2n1Cc1ccccc1)CN(Cc1ccccc1)CC3,-21.1%,7.94µM*,-11.5%,9.9,?
COc1ccc(N2CCN(C(=O)c3[nH]c(C(F)(F)F)nc3-c3ccccc3)CC2)cc1,3.1%,.,-14.7%,5.3,-3.0%
CCCc1nn2c(=O)cc(COC(=O)c3cccc(NC(=O)c4ccc(OCC)cc4)c3)nc2s1,i,.,-14.9%,12.4,-22.2%
COc1cccc(NC(=S)NCCC(c2ccccc2)c2ccccc2)c1,.,?,?,-17.3,4.3%
SMILES,Vaccinia mCherry,HCV inhibitor,VACV Venus inh,HCMV antiviral,FMDV inh
c1ccc(C2C3=C(CCCC3)Nc3ncnn32)cc1 (configuration not stated),i,10.2%,-1.6%,-4.8,.
CCOC(=O)N1CCN(C(=O)CSCC(=O)Nc2nc(-c3ccc(-c4ccccc4)cc3)cs2)CC1,?,5.62µM*,?,-76.6*,?
COc1ccc(N2CCN(CCCNC(=O)CN3CCN(Cc4ccccc4C)C3=O)CC2)cc1,-15.3%[1.46 µM],11.2µM*,-19.4%,?,-22.4%
N#Cc1c(NCc2ccccc2)ccnc1NCc1cccnc1,?,7.08µM*,?,-80.2*,-14.8%
COc1ccc(N)cc1-n1c(C)ccc1C,?,0.708µM*,-15.8%,-65.5*,3.4%
Cc1ccc2c(CNCCc3ccc(Cl)cc3)c(C(=O)O)n(Cc3ccc(F)cc3)c2c1,-12.8%,.,-14.6%,-105.8*,-16.8%
O=C(c1ccccc1)c1ccc(OCC(O)CN2CCCCC2)cc1 (configuration not stated),-13.0%,?,-5.9%,40.2,-14.7%
C=CCOc1nc2c(c(=O)n(C)c(=O)n2C)n1Cc1ccccc1,0.7%,-5.8%,-13.8%,-4.4,?
CN(C)S(=O)(=O)c1ccc(C(=O)NCCSc2ccc(Br)cc2)cc1,?,22.4µM*,?,2.7,0.0%
COc1ccc(-c2nc(CCNC(=O)c3cccs3)cs2)cc1,-20.0%,35.5µM*,-17.7%,?,?
Cc1ccc(N/C(N)=N/c2nc(CSc3ccccn3)cc(=O)[nH]2)c(C)c1,i,?,-14.0%,-68.5*,?
O=C(CCNS(=O)(=O)c1ccc(Br)cc1)NC1CCN(Cc2ccccc2)CC1,-9.7%,?,-26.2%,-16.5,?
Cc1ccc(NC(=O)CCC(=O)N/N=C/c2ccccc2O)cc1,.,-27.6%,.,3.0,14.8%
CC(=O)c1c(C)[nH]c(C(=O)Nc2nc(-c3ccc(Cl)cc3)cs2)c1C,-8.4%,?,-8.3%,?,?
COc1ccc(C(=O)c2sc(Nc3cc(Cl)ccc3C)nc2N)cc1OC,-21.6%,.,-9.5%,-13.2,0.0%
NS(=O)(=O)c1ccc(N/N=C/c2cn(-c3ccccc3)nc2-c2cccs2)cc1,-19.9%,1.78µM*,?,-76.6*,-25.3%
Cc1ccc(CN2CCN(CC(=O)NCCCN3CCN(c4ccc(F)cc4)CC3)C2=O)cc1,.,8.91µM*,.,?,?
COCCCNC(=O)c1sc2nc(C)c(C(=O)Nc3ccc(C)cc3C)c(-c3ccccc3Cl)c2c1N,10.4%,.,-1.0%,-9.8,-24.9%
CCn1c(Cn2nnc(-c3ccccc3)n2)nnc1SCC(=O)Nc1cccc(C(C)=O)c1,-21.7%,35.5µM*,-3.5%,-11.6,.
CCCc1cc(C(=O)Nc2ccc(C(=O)c3ccccc3)cc2)n(C)n1,.,15.8µM*,.,-40.0,?
O=C(O)c1ccc(-n2cc(-c3cc4ccccc4oc3=O)[nH]c2=S)cc1,-7.5%,-20.5%,2.5%,-64.3*,14.6%

# Screening data (PubChem)
